# An excerpt weighted towards active compounds, which were near 7.8% of everything screened.
# Vaccinia mCherry = qHTS for Stage-Specific Inhibitors of Vaccinia Orthopoxvirus: mCherry Reporter Primary qHTS; 310,000 tested, 0.63% active; Vaccinia virus mCherry reporter infection, fluorescence; Potency, µM (highest dose often 36.5 µM), for inactives: at the highest dose activity change, negative = inhibition, most hits filed as inhibitors; calls by dose curve; tested in A549 cells; also: potency is read from the fitted curve at half-maximal effect; nearly all actives have a fitted effect of over 35% in size
# MARV entry inh = qHTS for inhibitors of binding or entry into cells for Marburg Virus | Marburg virus pseudotyped entry inhibition, cell reporter | 300,000 tested, 1.8% active | Potency, µM (highest dose often 37.8 µM), for inactives: top-dose activity change, negative = inhibition, most hits filed as inhibitors; calls by dose curve; tested in HEK293 cells; also: potency is read from the fitted curve at half-maximal effect
# VACV Venus inh = qHTS for Stage-Specific Inhibitors of Vaccinia Orthopoxvirus: Venus Reporter Primary qHTS. Vaccinia virus Venus reporter expression, fluorescence. Potency, µM (top dose mostly 36.5 µM), without a hit: top-dose activity change, negative = inhibition, most hits filed as inhibitors. 330,000 tested, 0.46% active; calls by dose curve; tested in A549 cells; also: potency is read from the fitted curve at half-maximal effect; nearly all actives have a fitted effect of over 30% in size
# HCV inhibitor = qHTS Assay for Inhibitors of Hepatitis C Virus (HCV); AID 651820, 2012; 340,000 tested, 3.4% active; Potency, µM (highest dose often 41.8 µM), inactives show top-dose activity change, negative = inhibition, hits mostly inhibitors; Huh7.5.1 HCVcc-Cre infection, luciferase reporter, 44 h; active = well fitted inhibition curve with a large enough effect; inconclusive = small, poorly fitted or top-dose-only effect, or another doubt; inactive = no such curve, though single readings can be large or run the other way; also: potency is read from the fitted curve at half-maximal effect
#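 Luciferase read-out (15 sec integration) after a 15 min room-temperature substrate step quantifies HCVcc-Cre infection. Cells, 1,000 per well, had compound added 4 h post-plating, then virus at ~0.5 moi, and were cultured 44 h.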
# Lassa entry inh = qHTS for Inhibitors of binding or entry into cells for Lassa Virus. Lassa virus pseudotype entry inhibition, cell reporter. Potency, µM (series often up to 37.9 µM), inactives show at the top dose activity change, negative = inhibition, actives largely listed as inhibitors. 300,000 tested, 1.2% active. AID 540256, 2011; calls by dose curve; tested in HEK293 cells; also: potency is read from the fitted curve at half-maximal effect; nearly all actives have a fitted effect of over 50% in size
# HCMV antiviral = qHTS Assay for inhibitors of the human cytomegalovirus (HCMV) | activity change, negative = inhibition, % at 57.5 µM | HFF cells, HCMV-luciferase reporter, 72 h; active compounds read low | 410,000 tested, 4.5% active; in the data active = activity change below about -60%; inconclusive = no clear call, values can overlap the other calls; inactive = above about -39%
#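 Steps: HFFs plated, 16 h 37C; compounds added; HCMV-luciferase added to MOI 1 PFU/cell; 72 h 37C; OneGlo reagent, 5 min room temperature; luminescence read, normalized to controls.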
# Numbers without * were called inactive; i = inactive; ? = inconclusive; · = no result given; + = active, no number; [ ] = dose if it differs, or a comment. % is scaled to controls: 0 for no effect and ±100 for the full control effect.
SMILES,Vaccinia mCherry,MARV entry inh,VACV Venus inh,HCV inhibitor,Lassa entry inh,HCMV antiviral
Nc1ncnc2c(C3OC(CO)C(O)C3O)scc12 (stereo unspecified),?,?,0.35µM*,?,?,-97*
O=C(c1ccc(Cl)cc1)C1CCCN(Cc2cccc3cnccc23)C1 (stereo unspecified),·,·,·,?,·,-62*
C/C(CC(=O)Nc1ccc(Cl)c(C(F)(F)F)c1)=N\NC(=O)c1cccc(O)c1,-14%,?,-5%,-13%,?,-15
Cc1cccc(NC(=S)Nc2ccc(Oc3ccccc3)cc2)n1,-15%,?,-28%,?,-18%,-61*
CN(CC1COc2ccccc2O1)c1nc(-c2cccnc2)nc2ccccc12 (stereo unspecified),?,2.6µM*,-15%,11µM*,?,-17
CC(=O)c1ccc(OCc2cc(C(=O)N(C)CCOc3ccc(C)cc3)no2)cc1,·,·,·,13µM*,·,92
CCCCCC[n+]1ccccc1/C=C/c1ccc(N(C)C)cc1,i,·,i,·,·,-97*
Cc1ccc(NC(=O)Cn2c(-c3ccc(F)cc3)cnc2SCC(=O)Nc2c(C)cccc2C)cc1,1%,?,-3%,1%,?,-78*
COc1ccc(N2CCN(C(=O)CC(C)S(=O)(=O)c3ccc4c(c3)NC(=O)CO4)CC2)cc1 (stereo unspecified),?,?,-10%,?,?,?
CC1CCCCN1C(=O)c1cnn2c1NC(=C1CC1)C=C2C(F)F (stereo unspecified),i,·,-11%,·,·,·
Cn1c(=O)c2c(nc(SCc3nc(N)nc(N4CCCCC4)n3)n2C)n(C)c1=O,2%,2%,-7%,6%,?,-69*
COc1ccc(CN(C)C(=O)c2ccc(Oc3ccccc3)cc2)cc1F,-22%,?,-11%,-23%,?,10
Cc1ccc(CNC(=O)c2ccc3c(c2)N(Cc2cccc(C)c2)C(=O)CS3)cc1,-10%,-24%[46.1 µM],-3%,·,?,-13
CC1=CC(c2ccc(Cl)cc2)n2ncnc2N1 (stereo unspecified),i,·,-4%,0.89µM*,·,?
N#C/C(=C(/O)c1ccc([N+](=O)[O-])o1)c1nc2ccccc2[nH]1,·,·,·,2%,·,-74*
Cc1ccc(C)c(C(=O)COc2ccccc2[N+](=O)[O-])c1,0%,12%,-7%,-3%,-1%,-7
CC1CCCN(S(=O)(=O)c2ccccc2[N+](=O)[O-])C1 (stereo unspecified),-20%,1%,-14%,-9%,-19%,-30
CN(c1ccc(C(=O)N2CCN(Cc3ccccc3)CC2)cc1)S(=O)(=O)c1ccc(Cl)cc1,-5%,?,-21%,10µM*,-11%[46.1 µM],-63*
CCOc1ccccc1NC(=O)C(NS(=O)(=O)c1ccc2c(c1)CCC(=O)N2)c1ccccc1 (stereo unspecified),-11%,7%[46.1 µM],-12%,·,?,0
CN(C(=O)c1ccccc1F)C(c1ccccc1)c1ccccc1,2%,?,7%,2%,11µM*,15
O=[N+]([O-])c1ccc(-c2nc(Nc3ccc(O)cc3)c3ccccc3n2)cc1,·,·,·,?,·,15
Cc1nc([N+](=O)[O-])cn1CC(O)c1ccc2c(c1)OCCCO2 (stereo unspecified),-5%,·,-9%,·,·,·
CCOc1cccc(C2C(C#N)=C(N)Oc3cc(C)[nH]c(=O)c32)c1OCC (stereo unspecified),·,1%,·,-1%,·,-12
Cc1ccc(C=CC2=C[C@]3(C)C[C@]2(C)[C@H](c2ccc(C)cc2)CC3=O)cc1,·,-4%[14.2 µM],·,·,·,·
Cc1cccnc1NCc1ccc(O)c2ncccc12,14µM*,?,?,10µM*,?,?
SMILES,Vaccinia mCherry,MARV entry inh,VACV Venus inh,HCV inhibitor,Lassa entry inh,HCMV antiviral
CCc1nn(CC(=O)NCCCN2CCOCC2)c(=O)c2cc3cc(F)ccc3n12,-7%,7%[46.1 µM],-8%,-32%,16%[46.1 µM],+
O=[N+]([O-])c1ccc(-c2csc(N3CCCCCC3)n2)cc1,i,-6%,-9%,-22%,?,-24
CCC(CC)C(=O)Nc1ccc(OCc2cc(=O)n3c4c(sc3n2)CCCC4)cc1,13%,-2%[46.1 µM],-3%,·,8%[46.1 µM],-17
OC(COC(c1ccc(Cl)cc1)c1ccc(Cl)cc1)CN1CCc2ccccc2C1 (stereo unspecified),-23%,?,-24%,13µM*,?,-35
CCOc1ccc(S(=O)(=O)NCCc2sc3nc(-c4ccc(C)cc4)nn3c2C)cc1,?,·,?,·,?,-18
CCOC(=O)CSc1nc2ccsc2c(=O)n1C1CCN(C(=O)OCC)CC1,·,?,·,-9%,-17%,6
O=C1OC(Nc2ccc3c(c2)OCO3)c2ccccc21 (stereo unspecified),?,-24%,?,?,-4%,-97*
Cc1ccc(C)c(NC(=O)C(=O)NCC(c2cccnc2)N2CCN(c3ccc(F)cc3)CC2)c1 (stereo unspecified),-28%,·,?,·,-7%[46.1 µM],-21
COC(=O)C1C[C@@]23C(=NN=C(SC)C2N(C)c2ccc(OC)cc23)N1C(C)=O (stereo partly specified),·,-33%[14.2 µM],·,·,?,·
Cc1ccc(N=c2oc3cc(O)ccc3cc2C(N)=O)cc1,?,?,?,11µM*,?,-80*
CNC(=S)N1N=C(c2ccc(Br)cc2)CC1c1ccc(OC)cc1 (stereo unspecified),-27%,?,-18%,10µM*,?,-13
COc1cccc(CNC(=O)c2c(OC)cc(=O)n3c2CCN(C(=O)c2ccc(C)s2)CC3)c1,i,·,-5%,·,·,·
CCOc1ccc(S(=O)(=O)Nc2cnc3ccccc3c2)cc1,?,-28%[46.1 µM],-5%,1.8µM*,?,-79*
O=C(OCc1cc(=O)n2nc(-c3cccs3)sc2n1)c1ccccc1Br,-6%,·,-6%,·,2%[46.1 µM],1
Cc1ccc([C@H]2C[C@@H](O)[C@H](n3cc(COC(=O)c4ccccc4)nn3)CN2CC2CCCCC2)cc1,i,·,-20%,·,1%[46.1 µM],-89*
CCOc1ccc(-c2oc3ccccc3c(=O)c2O)cc1OCC,i,-26%[46.1 µM],-20%,·,?,-65*
CCCCn1c(SCc2ccccc2C)nc2ccsc2c1=O,-11%,·,-2%,·,-12%[46.1 µM],88
O=C(CNC(=O)c1ccccc1F)N/N=C/c1cc(Br)ccc1OC(=O)/C=C/c1ccco1,?,?,-25%,6.3µM*,?,-83*
Cc1c(C#N)c(N)nc2c3c(sc12)NC(=O)CC3c1ccc(Cl)cc1 (stereo unspecified),?,?,?,22µM*,?,-81*
COCCCNCCCCOc1ccc(Br)cc1C,-29%,13µM*,-21%,11µM*,?,-5
CC(C)[C@H](NC(=O)OCc1ccccc1)C(=O)OCC(=O)N1CCN(c2ccccc2)CC1,-1%,11%,-21%,-12%,?,-10
